High-throughput results deposited in PubChem BioAssay by several laboratories.
Smad3 FoxH1 inh: blocks human Smad3 binding to FoxH1 peptide | inhibition, % at 25 µM | P84022 | TR-FRET Smad3/Dy647-FoxH1 peptide binding, europium anti-His | hit rate 0.29% among 88,000;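 active means compounds that reduce the energy-transfer binding signal between the protein and its labelled peptide by more than half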
Target sequence (P84022 whole entry, looked up): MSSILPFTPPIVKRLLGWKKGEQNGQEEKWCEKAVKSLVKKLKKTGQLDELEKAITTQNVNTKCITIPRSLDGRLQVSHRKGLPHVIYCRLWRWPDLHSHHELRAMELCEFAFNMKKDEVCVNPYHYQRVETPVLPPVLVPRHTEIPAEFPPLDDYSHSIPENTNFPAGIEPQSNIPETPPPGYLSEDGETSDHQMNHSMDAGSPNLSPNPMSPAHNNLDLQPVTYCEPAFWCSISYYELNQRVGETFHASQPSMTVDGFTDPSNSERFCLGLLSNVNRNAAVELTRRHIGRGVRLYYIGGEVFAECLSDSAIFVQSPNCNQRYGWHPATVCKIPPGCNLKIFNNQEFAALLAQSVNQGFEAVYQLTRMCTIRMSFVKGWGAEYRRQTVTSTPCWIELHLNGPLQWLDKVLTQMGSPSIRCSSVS
sEH inhibitor: soluble epoxide hydrolase (human) inhibition; recombinant human sEH enzymatic activity assay; inhibition, % at 2 µM; hit rate 0.34% among 91,000; AID 707; in the data active means inhibition above about 80%
sEH act: increases human soluble epoxide hydrolase activity. P34913. purified human sEH enzymatic activity, activator screen. activation, % at 2 µM. hit rate 0.04% among 91,000. AID 717; in the data active means activation above about 37%
A number is an active result; 0 = inactive; - = no result given. A selection: hits, their analogues and other compounds. The true share with any hit is near 0.45%.

SMILES	Smad3 FoxH1 inh	sEH inhibitor	sEH act
O=C(O)/C(Cc1cn[nH]n1)=N\O	0	-	-
COc1ccc(N2CCC(CNC(=O)Nc3ccc(C)c(C)c3)C2)cc1 (stereo not drawn)	0	-	-
Cc1cccc2c1Oc1ccccc1[C@H]2NC(=O)c1ccc([N+](=O)[O-])cc1	0	-	-
O=C(NCCC1=CCCCC1)C1CCCN(S(=O)(=O)c2ccccc2)C1 (stereo not drawn)	0	84	0
O=C(NC1CCCCC1)N1CCCC(c2nc(-c3cccs3)no2)C1 (stereo not drawn)	0	96.4	0
Cc1ccc(S(=O)(=O)N2CCCC(C(=O)NCCC3=CCCCC3)C2)cc1 (stereo not drawn)	0	82	0
CCOc1ccc(NC(=O)NCC2CCN(c3ccc(OC)cc3)C2)cc1 (stereo not drawn)	0	88	0
NC(N)=NC(N)=Nc1ccc(S(N)(=O)=O)cc1	0	-	-
O=C(Nc1ccc(Cl)cc1)c1cccs1	0	0	0
c1ccc(/C(=N\Nc2nc3ccccc3s2)c2ccccn2)cc1	0	-	-
Cc1ccn2c(CCc3nnc4cc(C)ccn34)nnc2c1	0	-	-
O=C(NCCC1=CCCCC1)C1CCCN(S(=O)(=O)c2ccc(F)cc2)C1 (stereo not drawn)	0	0	0
OC[C@@H]1O[C@H](N2CCN([C@@H]3O[C@H](CO)[C@@H](O)[C@H](O)[C@H]3O)CC2)[C@@H](O)[C@H](O)[C@H]1O	0	-	-
CCOC(=O)C(C)(C)[C@H](O)C(C)C	0	-	-
Cc1cc2ccccc2c[n+]1CC(O)C[n+]1cc2ccccc2cc1C	0	-	-
CCN(CC)c1nc(OCCNC(=O)Nc2ccccc2)nc(N(CC)CC)n1	0	0	0
CCN(CCCNC(=O)C1CCN(S(=O)(=O)N2CCC3(CC2)OCCO3)CC1)c1ccccc1	0	90	0
OC1C[C@H]2CC[C@@H](C1)N2CCCN1c2ccccc2Sc2ccc(Cl)cc21 (stereo partly drawn)	0	-	-
O=C(Nc1ccccc1)N1CCCC(c2nc(-c3cccs3)no2)C1 (stereo not drawn)	0	-	-
COc1ccc(NC(=O)N2CCC(c3nc(-c4cccs4)no3)CC2)cc1	0	89.5	0
Cn1cnc([N+](=O)[O-])c1[Se]c1nc(N)nc2c1ncn2[C@H]1O[C@@H](CO)[C@H](O)[C@H]1O	75	-	-
O=C(O)[C@@H]1[C@H]2C[C@H]([C@@H](Br)[C@H]2N2C(=O)CCC2=O)[C@@H]1C(=O)O	0	-	-
CCC(C)[C@H](NC(=O)NCc1ccccc1Cl)C(=O)OC (stereo partly drawn)	0	95	0
O=C(O)C[C@H](S)C(=O)O	0	-	-
COc1ccc(C2CCCN2C(=O)Nc2ccc(Cl)cc2)cc1OC (stereo not drawn)	0	95	0
SMILES	Smad3 FoxH1 inh	sEH inhibitor	sEH act
C/C(=N\Nc1nc(C)cc(=O)[nH]1)C(=O)O	0	-	-
CCOC(=O)c1sc(NC(=O)Nc2ccc(Cl)cc2)cc1C	-	91.8	0
C[C@@]12C[C@H](O)[C@@H]3[C@H](CCC4=CC(=O)CC[C@]43C)[C@H]1CC[C@H]2c1csc(-c2ccccc2)n1	0	-	-
N/C(=N/O)c1cn([C@H]2O[C@@H](CO)[C@H](O)[C@H]2O)c2ncnc(NO)c12	0	-	-
CC(C)(C)CC(C)(C)c1cc(O)c(O)c(CN2CCCCC2)c1	92.5	-	-
CC1(C)CC(=O)C(C(c2cccc(O)c2O)C2C(=O)CC(C)(C)CC2=O)C(=O)C1	0	-	-
Cc1nc2ccccc2c(=O)n1/N=C/c1ccc(O)cc1	0	0	0
Cc1nn(-c2ccc(S(=O)(=O)O)cc2)c(O)c1N=Nc1ccc(-c2ccc(N=Nc3ccc4c(S(=O)(=O)O)cc(S(=O)(=O)O)c(N)c4c3O)c(O)c2)cc1O.[Cu].[Cu]	101	-	-
OC[C@H](S)CS	85.7	-	-
CC(C)(N)C(=O)N[C@@H]1C(=O)N2[C@H]1SC(C)(C)[C@H]2C(=O)O	0	-	-
O=C(O)c1[nH]c(=O)[nH]c(=O)c1CN1CCCCC1	0	-	-
c1ccc(B2OC[C@@H]3OB(c4ccccc4)O[C@H]([C@@H]4COB(c5ccccc5)O4)[C@H]3O2)cc1	0	-	-
Nc1nc2c(c(=O)[nH]1)CN(CCCN1CCOCC1)CN2	72.5	-	-
NC(=O)CSc1nnc(Cc2csc(Nc3ccccc3)n2)n1Cc1ccccc1	86	0	0
C[C@@H]1CC[C@H]2[C@H](C)[C@@H]3[C@@H](C[C@H]4[C@H]5CC=C6C[C@@H](O)CC[C@]6(C)[C@@H]5C[C@@H](O)[C@]34C)N2C1	0	-	-
O=C(O)c1cccc2cccc(-c3cccc4cccc(C(=O)O)c34)c12	67	-	-
CC(C)(C)COS(=O)OCC(C)(C)C	0	-	-
CC(Sc1cccc2cccc(C(=O)O)c12)C(=O)O (stereo not drawn)	0	0	0
CCC(C)[C@H](NC(=O)NC1CCN(Cc2ccccc2)CC1)C(=O)OC (stereo partly drawn)	0	0	0
C[N+](C)(C)c1nc(N)nc2c1ncn2[C@H]1O[C@@H](CO)[C@H](O)[C@H]1O	0	-	-
CCCCSc1nc(O)c(C2OC(=O)c3c2ccc(OC)c3OC)c(=O)n1C (stereo not drawn)	0	0	0
COCCCn1c(Cc2csc(Nc3ccccc3)n2)nnc1SCC(N)=O	0	0	0
O=C(NCCC1=CCCCC1)C1CCN(C(=O)Nc2ccccc2)CC1	0	0	0
